Assay results taken from paper PMC7862700, “An all-to-all approach to the identification of sequence-specific readers for epigenetic DNA modifications on cytosine”.

Columns and labels:
Experiment in all cases: DAPPL (digital affinity profiling via proximity ligation, sequencing); 10 mM Tris-HCl pH 7.5, 50 mM NaCl, 1 mM DTT, 4% glycerol, room temperature, 30 min; GST-TFs on glutathione beads, 16-mer random dsDNA library, 0.1% formaldehyde crosslink after washing; high values mean tight binding
[1] = biological target: T1, FLI1 (Homo sapiens, UniProt Q01543 1-452); conditions: protein: recombinant; tags: N-terminal GST; dsDNA, one strand shown
T1 sequence: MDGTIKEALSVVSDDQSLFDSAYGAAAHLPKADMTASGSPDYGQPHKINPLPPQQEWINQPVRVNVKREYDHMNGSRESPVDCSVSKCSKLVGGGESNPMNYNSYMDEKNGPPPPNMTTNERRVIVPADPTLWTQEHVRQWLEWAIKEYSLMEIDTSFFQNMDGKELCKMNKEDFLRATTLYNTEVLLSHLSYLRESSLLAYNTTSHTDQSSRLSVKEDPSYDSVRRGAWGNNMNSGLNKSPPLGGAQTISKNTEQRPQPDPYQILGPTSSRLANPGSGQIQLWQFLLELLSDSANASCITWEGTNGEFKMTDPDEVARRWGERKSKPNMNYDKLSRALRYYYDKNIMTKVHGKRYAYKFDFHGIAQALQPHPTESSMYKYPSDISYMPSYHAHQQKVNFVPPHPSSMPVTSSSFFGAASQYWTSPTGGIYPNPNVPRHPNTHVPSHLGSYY
Procedure, shortened: (§1)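 Human transcription factors were made in yeast as GST fusions, captured on glutathione beads and barcoded with DNA. With a tag-only sample included, the pool was incubated with 200 nmole of a random double-stranded 16-mer DNA library in Tris/NaCl/DTT/glycerol buffer at room temperature for 30 min, then crosslinked with 0.1% formaldehyde after washing, ligated by proximity, amplified and sequenced. For binding signal, each hexamer's read frequency for a factor is divided by its frequency for the tag-only sample.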

[2] = biological target: T2, ELK1 (Homo sapiens, UniProt P19419 1-428); conditions: protein: recombinant; tags: N-terminal GST; dsDNA, one strand shown
T2 sequence: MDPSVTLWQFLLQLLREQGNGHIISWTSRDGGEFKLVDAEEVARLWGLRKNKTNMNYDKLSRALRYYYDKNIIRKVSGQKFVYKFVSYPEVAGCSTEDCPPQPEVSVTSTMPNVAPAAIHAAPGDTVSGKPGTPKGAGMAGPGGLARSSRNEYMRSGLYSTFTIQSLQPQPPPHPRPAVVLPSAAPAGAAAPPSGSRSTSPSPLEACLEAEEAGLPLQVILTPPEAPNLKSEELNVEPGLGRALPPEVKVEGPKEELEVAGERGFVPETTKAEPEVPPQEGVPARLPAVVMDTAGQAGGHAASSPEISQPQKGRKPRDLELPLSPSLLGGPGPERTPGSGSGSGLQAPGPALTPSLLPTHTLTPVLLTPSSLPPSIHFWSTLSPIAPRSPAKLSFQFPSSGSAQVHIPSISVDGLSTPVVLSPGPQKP
Procedure, shortened: as §1

[3] = biological target: T3, GABPA (Homo sapiens, UniProt Q06546 1-454); conditions: protein: recombinant; tags: N-terminal GST; dsDNA, one strand shown
T3 sequence: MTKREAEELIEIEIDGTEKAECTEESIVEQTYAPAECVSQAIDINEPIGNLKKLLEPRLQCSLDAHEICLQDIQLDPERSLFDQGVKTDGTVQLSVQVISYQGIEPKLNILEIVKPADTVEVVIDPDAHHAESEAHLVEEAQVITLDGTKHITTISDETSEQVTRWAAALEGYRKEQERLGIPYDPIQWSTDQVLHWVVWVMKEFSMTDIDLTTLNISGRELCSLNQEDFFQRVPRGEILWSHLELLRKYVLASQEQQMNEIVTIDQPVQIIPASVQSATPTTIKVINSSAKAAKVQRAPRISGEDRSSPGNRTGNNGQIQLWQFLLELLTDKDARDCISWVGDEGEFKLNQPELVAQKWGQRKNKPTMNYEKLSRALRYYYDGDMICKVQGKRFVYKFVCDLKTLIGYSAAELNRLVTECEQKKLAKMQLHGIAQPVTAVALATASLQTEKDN
Procedure, shortened: as §1

[4] = biological target: T4, ERG (Homo sapiens, UniProt P11308 1-479); conditions: protein: recombinant; tags: N-terminal GST; dsDNA, one strand shown
T4 sequence: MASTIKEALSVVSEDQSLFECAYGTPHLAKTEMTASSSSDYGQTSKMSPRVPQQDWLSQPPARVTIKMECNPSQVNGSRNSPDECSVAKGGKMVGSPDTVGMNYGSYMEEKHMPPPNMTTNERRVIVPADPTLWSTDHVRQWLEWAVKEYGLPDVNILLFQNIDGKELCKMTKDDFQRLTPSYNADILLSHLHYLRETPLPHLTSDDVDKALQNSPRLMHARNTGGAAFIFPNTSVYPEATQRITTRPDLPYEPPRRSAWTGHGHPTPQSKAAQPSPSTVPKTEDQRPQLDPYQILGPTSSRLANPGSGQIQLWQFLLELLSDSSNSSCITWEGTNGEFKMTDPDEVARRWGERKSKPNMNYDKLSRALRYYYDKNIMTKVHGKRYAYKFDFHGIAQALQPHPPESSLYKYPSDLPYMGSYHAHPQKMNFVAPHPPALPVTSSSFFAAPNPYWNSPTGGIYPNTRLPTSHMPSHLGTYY
Procedure, shortened: as §1

[5] = biological target: ELF1 (Homo sapiens, UniProt P32519 1-619); conditions: protein: recombinant; tags: N-terminal GST; dsDNA, one strand shown
ELF1, sequence (P32519 whole entry): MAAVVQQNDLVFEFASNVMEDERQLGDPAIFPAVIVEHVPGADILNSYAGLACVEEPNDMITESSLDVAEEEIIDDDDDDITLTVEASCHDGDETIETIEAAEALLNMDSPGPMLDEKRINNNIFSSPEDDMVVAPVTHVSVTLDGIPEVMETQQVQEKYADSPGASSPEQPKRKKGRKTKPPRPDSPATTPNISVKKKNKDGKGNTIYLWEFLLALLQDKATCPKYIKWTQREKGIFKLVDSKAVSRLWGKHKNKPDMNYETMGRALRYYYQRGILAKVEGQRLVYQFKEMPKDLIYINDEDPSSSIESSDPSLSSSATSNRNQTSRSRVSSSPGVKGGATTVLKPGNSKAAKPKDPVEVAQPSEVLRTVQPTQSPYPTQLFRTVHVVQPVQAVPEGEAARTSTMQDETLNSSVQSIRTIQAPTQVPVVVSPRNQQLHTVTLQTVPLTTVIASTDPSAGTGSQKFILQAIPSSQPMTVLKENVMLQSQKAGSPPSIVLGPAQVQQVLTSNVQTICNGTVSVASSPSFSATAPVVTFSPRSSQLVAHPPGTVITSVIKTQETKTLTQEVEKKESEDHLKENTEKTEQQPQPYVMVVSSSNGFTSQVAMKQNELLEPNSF
Procedure, shortened: as §1

[6] = biological target: T5, EHF (Homo sapiens, UniProt Q9NZC4 1-300); conditions: protein: recombinant; tags: N-terminal GST; dsDNA, one strand shown
T5 sequence: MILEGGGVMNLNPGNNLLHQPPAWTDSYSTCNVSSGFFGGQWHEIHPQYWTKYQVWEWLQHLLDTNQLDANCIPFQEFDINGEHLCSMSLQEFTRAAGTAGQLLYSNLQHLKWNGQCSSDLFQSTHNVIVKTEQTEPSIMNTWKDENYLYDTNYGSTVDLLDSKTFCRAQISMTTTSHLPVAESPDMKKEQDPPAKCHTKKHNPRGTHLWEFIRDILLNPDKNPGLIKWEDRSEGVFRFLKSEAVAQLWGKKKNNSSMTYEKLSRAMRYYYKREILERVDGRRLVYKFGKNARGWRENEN
Procedure, shortened: as §1

[7] = biological target: SPI1 (Homo sapiens, UniProt P17947 1-270); conditions: protein: recombinant; tags: N-terminal GST; dsDNA, one strand shown
Procedure, shortened: as §1

[8] = biological target: SPIB (Homo sapiens, UniProt Q01892 1-262); conditions: protein: recombinant; tags: N-terminal GST; dsDNA, one strand shown
SPIB, sequence (Q01892 whole entry): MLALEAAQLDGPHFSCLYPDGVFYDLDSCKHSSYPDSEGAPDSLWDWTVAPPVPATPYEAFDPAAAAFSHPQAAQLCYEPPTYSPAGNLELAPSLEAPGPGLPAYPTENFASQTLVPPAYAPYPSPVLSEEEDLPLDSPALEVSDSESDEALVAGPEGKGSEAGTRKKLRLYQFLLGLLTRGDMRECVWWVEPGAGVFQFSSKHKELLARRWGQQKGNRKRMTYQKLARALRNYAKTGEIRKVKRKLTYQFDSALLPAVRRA
Procedure, shortened: as §1

[9] = biological target: T6, ELK3 (Homo sapiens, UniProt P41970 1-407); conditions: protein: recombinant; tags: N-terminal GST; dsDNA, one strand shown
T6 sequence: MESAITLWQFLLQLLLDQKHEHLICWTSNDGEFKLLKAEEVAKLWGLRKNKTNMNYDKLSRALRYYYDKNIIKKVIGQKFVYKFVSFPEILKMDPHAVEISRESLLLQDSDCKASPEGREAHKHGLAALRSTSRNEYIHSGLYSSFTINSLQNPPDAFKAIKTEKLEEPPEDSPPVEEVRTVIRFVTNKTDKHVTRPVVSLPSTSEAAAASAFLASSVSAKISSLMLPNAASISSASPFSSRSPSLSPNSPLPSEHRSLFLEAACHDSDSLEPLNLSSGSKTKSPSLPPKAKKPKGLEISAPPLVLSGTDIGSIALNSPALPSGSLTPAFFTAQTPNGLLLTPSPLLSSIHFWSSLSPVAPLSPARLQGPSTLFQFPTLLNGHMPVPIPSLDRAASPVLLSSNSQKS
Procedure, shortened: as §1

[10] = biological target: T7, FEV (Homo sapiens, UniProt Q99581 1-238); conditions: protein: recombinant; tags: N-terminal GST; dsDNA, one strand shown
T7 sequence: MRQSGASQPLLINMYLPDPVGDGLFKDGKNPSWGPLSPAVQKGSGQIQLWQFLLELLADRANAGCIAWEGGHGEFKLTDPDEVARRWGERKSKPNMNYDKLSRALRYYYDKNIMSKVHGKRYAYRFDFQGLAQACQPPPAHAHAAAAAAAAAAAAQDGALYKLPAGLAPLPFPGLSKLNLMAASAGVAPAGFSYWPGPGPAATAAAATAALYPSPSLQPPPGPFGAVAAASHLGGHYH
Procedure, shortened: as §1

[11] = biological target: ETV5 (Homo sapiens, UniProt P41161 1-510); conditions: protein: recombinant; tags: N-terminal GST; dsDNA, one strand shown
ETV5, sequence (P41161 whole entry): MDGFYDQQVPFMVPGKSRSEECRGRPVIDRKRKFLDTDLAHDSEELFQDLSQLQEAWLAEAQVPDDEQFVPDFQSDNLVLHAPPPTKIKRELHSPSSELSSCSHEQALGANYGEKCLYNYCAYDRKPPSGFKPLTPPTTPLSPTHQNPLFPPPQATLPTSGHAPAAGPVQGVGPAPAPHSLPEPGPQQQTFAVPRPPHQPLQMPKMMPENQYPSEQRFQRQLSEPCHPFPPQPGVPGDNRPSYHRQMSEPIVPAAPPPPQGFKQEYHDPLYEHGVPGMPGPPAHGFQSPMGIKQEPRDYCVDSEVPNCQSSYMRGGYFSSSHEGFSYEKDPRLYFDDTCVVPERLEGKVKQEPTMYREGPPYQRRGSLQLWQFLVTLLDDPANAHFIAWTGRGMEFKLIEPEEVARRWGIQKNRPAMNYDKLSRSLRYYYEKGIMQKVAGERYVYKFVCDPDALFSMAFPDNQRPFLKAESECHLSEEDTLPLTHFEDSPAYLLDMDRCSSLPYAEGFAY
Procedure, shortened: as §1

[12] = biological target: HSF1 (Homo sapiens, UniProt Q00613 1-529); conditions: protein: recombinant; tags: N-terminal GST; chain copies: 3; dsDNA, one strand shown
HSF1, sequence (Q00613 whole entry): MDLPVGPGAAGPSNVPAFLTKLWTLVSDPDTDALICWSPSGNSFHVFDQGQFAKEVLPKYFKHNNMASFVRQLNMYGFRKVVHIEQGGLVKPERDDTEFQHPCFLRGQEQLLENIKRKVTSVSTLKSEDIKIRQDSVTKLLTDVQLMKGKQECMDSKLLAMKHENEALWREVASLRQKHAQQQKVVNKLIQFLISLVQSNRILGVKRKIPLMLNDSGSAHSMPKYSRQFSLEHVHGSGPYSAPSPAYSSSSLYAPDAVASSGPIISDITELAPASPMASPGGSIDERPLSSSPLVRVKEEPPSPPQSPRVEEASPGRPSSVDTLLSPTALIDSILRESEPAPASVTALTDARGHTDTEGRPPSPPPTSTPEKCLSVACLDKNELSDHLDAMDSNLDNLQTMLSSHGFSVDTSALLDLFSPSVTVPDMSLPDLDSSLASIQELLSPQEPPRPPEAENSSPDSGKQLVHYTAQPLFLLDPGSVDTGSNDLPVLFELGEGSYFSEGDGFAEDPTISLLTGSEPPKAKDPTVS
Procedure, shortened: as §1

[13] = biological target: T8, SPIC (Homo sapiens, UniProt Q8N5J4 1-248); conditions: protein: recombinant; tags: N-terminal GST; dsDNA, one strand shown
T8 sequence: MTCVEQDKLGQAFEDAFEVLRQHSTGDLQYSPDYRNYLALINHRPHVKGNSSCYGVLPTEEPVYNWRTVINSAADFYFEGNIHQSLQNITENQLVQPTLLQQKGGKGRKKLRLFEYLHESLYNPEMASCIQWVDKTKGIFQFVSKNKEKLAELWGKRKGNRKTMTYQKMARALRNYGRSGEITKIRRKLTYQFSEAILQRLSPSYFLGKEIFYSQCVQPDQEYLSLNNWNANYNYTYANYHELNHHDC
Procedure, shortened: as §1

[14] = biological target: ELF4 (Homo sapiens, UniProt Q99607 1-663); conditions: protein: recombinant; tags: N-terminal GST; dsDNA, one strand shown
ELF4, sequence (Q99607 whole entry): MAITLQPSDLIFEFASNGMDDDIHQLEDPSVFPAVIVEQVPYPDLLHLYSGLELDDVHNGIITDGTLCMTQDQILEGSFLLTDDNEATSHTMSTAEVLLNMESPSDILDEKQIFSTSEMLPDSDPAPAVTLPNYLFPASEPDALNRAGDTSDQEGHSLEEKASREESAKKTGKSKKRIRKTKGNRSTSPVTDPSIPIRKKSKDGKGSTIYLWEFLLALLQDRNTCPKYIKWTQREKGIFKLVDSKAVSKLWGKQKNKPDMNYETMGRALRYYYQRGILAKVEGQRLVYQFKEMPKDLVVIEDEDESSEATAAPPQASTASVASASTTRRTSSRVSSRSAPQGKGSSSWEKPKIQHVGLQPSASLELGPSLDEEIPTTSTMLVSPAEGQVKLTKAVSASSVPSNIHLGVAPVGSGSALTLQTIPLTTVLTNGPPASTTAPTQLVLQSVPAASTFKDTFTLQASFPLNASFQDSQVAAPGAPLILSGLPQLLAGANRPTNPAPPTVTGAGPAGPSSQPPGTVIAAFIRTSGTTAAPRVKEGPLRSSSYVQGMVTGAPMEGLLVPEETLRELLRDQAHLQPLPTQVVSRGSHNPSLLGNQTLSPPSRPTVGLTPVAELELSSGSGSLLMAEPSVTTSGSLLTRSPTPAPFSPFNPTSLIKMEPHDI
Procedure, shortened: as §1

[15] = biological target: T9, ELK4 (Homo sapiens, UniProt P28324-2 1-405); conditions: protein: recombinant; tags: N-terminal GST; dsDNA, one strand shown
T9 sequence: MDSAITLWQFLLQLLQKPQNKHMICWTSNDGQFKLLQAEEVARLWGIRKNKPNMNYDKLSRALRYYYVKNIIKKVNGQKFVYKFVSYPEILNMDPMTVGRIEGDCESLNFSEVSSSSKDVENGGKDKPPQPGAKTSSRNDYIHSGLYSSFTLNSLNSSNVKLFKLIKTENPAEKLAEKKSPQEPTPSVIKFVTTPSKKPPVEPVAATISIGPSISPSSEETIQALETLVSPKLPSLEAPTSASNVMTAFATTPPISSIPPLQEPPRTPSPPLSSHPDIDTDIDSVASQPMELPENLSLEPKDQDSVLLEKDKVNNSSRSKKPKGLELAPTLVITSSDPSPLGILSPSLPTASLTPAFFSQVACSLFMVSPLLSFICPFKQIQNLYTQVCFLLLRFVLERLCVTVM
Procedure, shortened: as §1

[16] = biological target: T10, ETV2 (Homo sapiens, UniProt O00321 1-342); conditions: protein: recombinant; tags: N-terminal GST; dsDNA, one strand shown
T10 sequence: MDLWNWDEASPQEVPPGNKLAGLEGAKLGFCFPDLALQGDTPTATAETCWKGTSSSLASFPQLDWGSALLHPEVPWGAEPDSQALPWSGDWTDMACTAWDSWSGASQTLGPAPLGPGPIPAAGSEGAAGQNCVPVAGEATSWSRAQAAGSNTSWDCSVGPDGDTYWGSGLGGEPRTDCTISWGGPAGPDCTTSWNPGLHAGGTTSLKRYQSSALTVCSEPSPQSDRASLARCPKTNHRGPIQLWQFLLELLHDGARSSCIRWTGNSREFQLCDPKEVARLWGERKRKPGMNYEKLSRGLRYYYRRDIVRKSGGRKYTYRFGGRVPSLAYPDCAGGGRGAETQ
Procedure, shortened: as §1

[17] = biological target: T11, ELF3 (Homo sapiens, UniProt P78545 1-371); conditions: protein: recombinant; tags: N-terminal GST; dsDNA, one strand shown
T11 sequence: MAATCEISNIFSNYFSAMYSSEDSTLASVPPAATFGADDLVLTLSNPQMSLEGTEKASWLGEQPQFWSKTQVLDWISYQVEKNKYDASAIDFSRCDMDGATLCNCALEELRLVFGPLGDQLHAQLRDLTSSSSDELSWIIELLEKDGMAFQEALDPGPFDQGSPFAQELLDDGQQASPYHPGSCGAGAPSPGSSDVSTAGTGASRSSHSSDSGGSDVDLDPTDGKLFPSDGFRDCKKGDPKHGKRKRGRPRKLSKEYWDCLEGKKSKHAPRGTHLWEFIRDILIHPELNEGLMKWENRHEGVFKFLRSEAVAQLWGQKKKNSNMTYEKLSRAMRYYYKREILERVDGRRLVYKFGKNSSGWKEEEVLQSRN
Procedure, shortened: as §1

[18] = biological target: CRX (Homo sapiens, UniProt O43186 1-299); conditions: protein: recombinant; tags: N-terminal GST; dsDNA, one strand shown
CRX, sequence (O43186 whole entry): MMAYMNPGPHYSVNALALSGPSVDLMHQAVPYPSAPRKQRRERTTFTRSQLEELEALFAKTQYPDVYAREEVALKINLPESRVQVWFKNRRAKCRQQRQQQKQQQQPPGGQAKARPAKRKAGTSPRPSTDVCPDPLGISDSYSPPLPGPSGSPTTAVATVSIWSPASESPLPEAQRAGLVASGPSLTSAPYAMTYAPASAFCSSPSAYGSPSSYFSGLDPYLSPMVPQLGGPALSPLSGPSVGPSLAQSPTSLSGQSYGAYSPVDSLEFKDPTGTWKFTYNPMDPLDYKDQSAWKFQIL
Procedure, shortened: as §1

[19] = biological target: ETV1 (Homo sapiens, UniProt P50549 1-477); conditions: protein: recombinant; tags: N-terminal GST; dsDNA, one strand shown
ETV1, sequence (P50549 whole entry): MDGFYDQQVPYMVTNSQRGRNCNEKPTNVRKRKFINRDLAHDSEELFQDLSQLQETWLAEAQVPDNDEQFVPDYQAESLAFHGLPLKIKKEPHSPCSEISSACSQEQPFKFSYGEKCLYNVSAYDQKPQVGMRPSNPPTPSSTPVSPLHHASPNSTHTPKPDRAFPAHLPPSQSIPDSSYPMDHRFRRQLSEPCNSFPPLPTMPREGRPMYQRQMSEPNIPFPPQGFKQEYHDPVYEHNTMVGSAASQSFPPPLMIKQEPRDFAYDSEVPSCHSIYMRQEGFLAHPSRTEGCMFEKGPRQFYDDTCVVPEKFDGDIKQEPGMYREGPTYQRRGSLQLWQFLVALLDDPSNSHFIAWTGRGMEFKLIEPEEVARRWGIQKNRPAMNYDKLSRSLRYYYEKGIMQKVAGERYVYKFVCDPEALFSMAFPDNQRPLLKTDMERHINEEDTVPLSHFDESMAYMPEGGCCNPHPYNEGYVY
Procedure, shortened: as §1

## ATCTCA
[1]
  binding signal: 1.17 fold enrichment (6-mer frequency, TF over GST control)
[2]
  binding signal: 1.18 fold enrichment (6-mer frequency, TF over GST control)
[3]
  binding signal: 1.15 fold enrichment (6-mer frequency, TF over GST control)
[4]
  binding signal: 1.11 fold enrichment (6-mer frequency, TF over GST control)
[5]
  binding signal: 1.2 fold enrichment (6-mer frequency, TF over GST control)
[6]
  binding signal: 1.25 fold enrichment (6-mer frequency, TF over GST control)
[7]
  binding signal: 1.12 fold enrichment (6-mer frequency, TF over GST control)
[8]
  binding signal: 1.19 fold enrichment (6-mer frequency, TF over GST control)
[9]
  binding signal: 1.18 fold enrichment (6-mer frequency, TF over GST control)
[10]
  binding signal: 1.16 fold enrichment (6-mer frequency, TF over GST control)
[11]
  binding signal: 1.18 fold enrichment (6-mer frequency, TF over GST control)
[12]
  binding signal: 1.19 fold enrichment (6-mer frequency, TF over GST control)
[13]
  binding signal: 1.14 fold enrichment (6-mer frequency, TF over GST control)
[14]
  binding signal: 1.18 fold enrichment (6-mer frequency, TF over GST control)
[15]
  binding signal: 1.14 fold enrichment (6-mer frequency, TF over GST control)
[16]
  binding signal: 1.23 fold enrichment (6-mer frequency, TF over GST control)
[17]
  binding signal: 1.22 fold enrichment (6-mer frequency, TF over GST control)
[18]
  binding signal: 1.51 fold enrichment (6-mer frequency, TF over GST control)
[19]
  binding signal: 1.16 fold enrichment (6-mer frequency, TF over GST control)
